Records with an inconclusive call do not appear. The source made the active and inactive calls. Rule for the calls: active = hit-call score of the fitted dose curve at least 0.9, where 1 is the maximum; inconclusive = response in the unintended direction; inactive = score below 0.9.

Chain of Retinoic acid receptor RXR-alpha (Homo sapiens) (P19793 whole entry, looked up): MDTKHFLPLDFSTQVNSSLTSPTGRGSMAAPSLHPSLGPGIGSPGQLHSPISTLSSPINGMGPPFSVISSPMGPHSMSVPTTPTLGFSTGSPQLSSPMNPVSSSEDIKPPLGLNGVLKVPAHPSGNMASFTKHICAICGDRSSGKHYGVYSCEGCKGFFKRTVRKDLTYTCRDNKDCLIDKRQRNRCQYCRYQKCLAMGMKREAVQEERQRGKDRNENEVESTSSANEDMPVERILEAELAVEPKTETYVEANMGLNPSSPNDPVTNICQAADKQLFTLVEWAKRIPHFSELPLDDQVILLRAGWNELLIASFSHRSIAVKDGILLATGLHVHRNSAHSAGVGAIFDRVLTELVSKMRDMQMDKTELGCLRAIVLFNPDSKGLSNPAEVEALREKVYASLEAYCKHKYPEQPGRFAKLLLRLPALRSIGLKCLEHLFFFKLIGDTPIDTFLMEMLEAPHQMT

The assay has as its target Retinoic acid receptor RXR-alpha (Homo sapiens) (UniProt P19793). The assay is described as follows: ATG_RXRa_TRANS: Attagene TRANS-FACTORIAL HepG2 Assay for human Retinoid X Receptor alpha (RXRa) (AID 2283012). How it is done:
ATG_TRANS is a cell-based, multiplexed-readout assay that uses HepG2, a human liver cell line, with measurements taken at 24 hours after chemical dosing in a 24-well plate.ATG_RXRa_TRANS is one of 30 assay component(s) measured or calculated from the ATG_TRANS assay. It is designed to make measurements of mRNA induction, a form of inducible reporter, as detected with fluorescence intensity signals by Reverse transcription polymerase chain reaction (RT-PCR) and Capillary electrophoresis technology.Data from the assay component ATG_RXRa_TRANS was analyzed into 1 assay endpoint. This assay endpoint, ATG_RXRa_TRANS, was analyzed in the positive analysis fitting direction relative to DMSO as the negative control and baseline of activity. Using a type of inducible reporter, measures of mRNA for gain-of-signal activity can be used to understand the reporter gene at the transcription factor-level as they relate to the gene RXRA. Furthermore, this assay endpoint can be referred to as a primary readout, because this assay has produced multiple assay endpoints where this one serves a reporter gene function. To generalize the intended target to other relatable targets, this assay endpoint is annotated to the nuclear receptor intended target family, where the subfamily is non-steroidal.
Human liver HepG2 cells are transiently transfected with multiple reporter transcription units (MRTUs) in 6-well plates using FuGene 6 reagent (Roche; 3 ml FuGene/1 mg DNA). The MRTU constructs are regulated by a cis-regulating element (promoter). […] A major difference between the CIS and TRANS system is that in CIS activities of endogenous TFs are measured, whereas the TRANS assay evaluates changes in activities of exogenous, chimeric NR-Gal4 proteins. […] At the end of 24 hour incubation, total RNA was isolated using TriZol reagent (Invitrogen). The isolated RNA is then reverse-transcribed using oligo(dT) primer and Mo-MLV reverse transcriptase (Invitrogen) with DNAse I (Ambion) treatment for 30 min. The one-tenth of the produced cDNA was amplified by PCR using Taq DNA polymerase (Invitrogen) and two reporter sequence-specific primers. The PCR products were fluorescently labeled by primer extension with 6-arboxyfluorescein (6-FAM) 5'-labeled reporter sequence-specific primer (2 min at 95 C, 20 s at 68 C and 10 min at 72 C) and these products were digested with 5U of HpaI (New England Biolabs) for 2h at 37 C. The fragments were purified using Qiaquick PCR columns (Qiagen), analyzed on an ABI 3130xL genetic analyzer (Applied Biosystems) with peak positions identified by using a set of X-rhodamine (ROX)-labeled MapMarker1000 molecular weight standards (BioVentures). The raw capillary electrophoresis data was processed using Attagraph software (Attagene).
For `CNCc1ccc(NC(=O)c2c[nH]c3c2C(=O)CCC3)cc1`, the compound was called inactive.
As to `Cn1cnc([N+](=O)[O-])c1Sc1ncnc2nc[nH]c12`, the result was inactive.
Regarding `COc1ccc(-n2nc(C(F)F)cc2-c2ccc(S(C)=O)cc2)cc1` (stereo not given), the call was inactive.
As for `O=C(NS(=O)(=O)/C=C/c1ccccc1)c1ccc(F)cc1Cl`, the outcome was inactive.
Still for that read-out and setting: with `C1=CCCC=CCCC=CCC1` the entry was “inactive”; with `CCCCC(CC)COC(=O)CCCCCCCCC(=O)OCC(CC)CCCC` (stereo not given), “inactive”; with `Nc1cccc(N)c1`, “inactive”.
For the compound `CCCCCCCCCCCCc1ccccc1`, the compound was classed as inactive.
For the compound `CC(C)CCO`, the result was inactive.
Turning to `CCOC(=O)c1ccc(C2CCC(NC[C@H](O)COc3ccc(O)c(NS(C)(=O)=O)c3)CC2)cc1` (stereo not given in full), the AC50 (commonly the concentration at which the activity in the assay is half-maximal) was 54.3 µM (active).
In the case of `CC(C)c1cccc(C(C)C)c1N1C(=O)c2ccc(O)cc2C1=O`, the outcome was inactive.
Take `Nc1nc2ncc(CNc3ccc(C(=O)N[C@@H](CCC(=O)O)C(=O)O)cc3)nc2c(=O)[nH]1`: the outcome was inactive.
On the same count and under the same terms, as for `O=C1OC(=O)C2C3C=CC(C3)C12` (stereo not given), the entry is “inactive”.
Same read-out and setting: as for `CC(=O)OC[C@H]1O[C@@](COC(C)=O)(O[C@H]2O[C@H](COC(C)=O)[C@@H](OC(C)=O)[C@H](OC(C)=O)[C@H]2OC(C)=O)[C@@H](OC(C)=O)[C@@H]1OC(C)=O`, the entry is “inactive”; as for `CCN(C(=O)c1cc(C)cc(OC[C@H](C)Nc2ccncc2)c1)C(C)C`, “inactive”.
The same measure, in the same setting: with `O=C(O)c1cccc(N(Cc2cccnc2)c2ccc(OC(F)F)c(OC(F)F)c2)c1` the entry was “inactive”; with `Cn1c(=O)c2c(ncn2C)n(C)c1=O`, “inactive”; with `On1ccccc1=S`, “inactive”.
Turning to `CN(C)c1ccc(N=NS(=O)(=O)O)cc1`, the compound was called inactive.
Still for that read-out and setting: with `CN(C)c1ccc(Cc2ccc(N(C)C)cc2)cc1` the entry was “inactive”.
Take `COCCOc1cc2cc(C(=O)NC3CCN(C(C)C)CC3)n(CC(=O)Nc3ccc(Cl)cn3)c2cn1`: the call was inactive.
For the compound `COc1cccc(-c2ccc(/C=C\CN3CCCCCC3)cc2Cl)c1`, the outcome was inactive.
Still for that read-out and setting: with `CCC(C)(C)C(=O)O[C@H]1C[C@@H](C)C=C2C=C[C@H](C)[C@H](CC[C@@H]3C[C@@H](O)CC(=O)O3)[C@H]21` the entry was “inactive”; with `CCOC(=O)CC(CC(=O)OCC)(OC(C)=O)C(=O)OCC`, “inactive”; with `O=C(OC[C@H]1O[C@@H](OC(=O)c2cc(O)c(O)c(OC(=O)c3cc(O)c(O)c(O)c3)c2)[C@H](OC(=O)c2cc(O)c(O)c(OC(=O)c3cc(O)c(O)c(O)c3)c2)[C@@H](OC(=O)c2cc(O)c(O)c(OC(=O)c3cc(O)c(O)c(O)c3)c2)[C@@H]1OC(=O)c1cc(O)c(O)c(OC(=O)c2cc(O)c(O)c(O)c2)c1)c1cc(O)c(O)c(OC(=O)c2cc(O)c(O)c(O)c2)c1`, “inactive”.
The same measure, in the same setting: as for `O=C(O)CCN(C1(C(=O)NO)CCCC1)S(=O)(=O)c1ccc(Oc2ccc(F)cc2)cc1`, the entry is “inactive”.
Turning to `CCCN(C1CCN(C(=O)C2CCNCC2)CC1)[C@@H]1CCc2ccc(OC)cc2C1`, the compound was called inactive.
With `COc1ccc2sc(C(=O)Nc3nnn[nH]3)c(OC(C)C)c2c1`, the compound was classed as inactive.
The same measure, in the same setting: with `C=CCCCCCCCCC(=O)O` the entry was “inactive”; with `Cn1c(=O)cc(Oc2ccc(F)cc2F)c2cnc(NCC(C)(C)O)nc21`, “inactive”; with `COC(=O)CC(=O)OC`, “inactive”.
Same read-out and setting: as for `CC[C@H]1CC[C@H](NCc2cc3c(cc2OC)[C@H]2C[C@H]2C(=O)N3C)[C@H](c2ccccc2)N1`, the entry is “inactive”; as for `CC/C(=C\C(=N/O)C(N)=O)C(C)[N+](=O)[O-]` (stereo not given), “inactive”.
Same read-out and setting: as for `CCOCCOCCOCCO`, the entry is “inactive”.
In the case of `Cc1ccc(S(=O)(=O)O)cc1C`, the call was inactive.
On the same count and under the same terms, with `CC(C)CCCCCCOC(=O)c1ccc(C(=O)OCCCCCCC(C)C)c(C(=O)OCCCCCCC(C)C)c1` the entry was “inactive”; with `CC(O)CN(CCN(CC(C)O)CC(C)O)CC(C)O` (stereo not given), “inactive”; with `O=C(O)c1cc(N=Nc2ccc(S(=O)(=O)Nc3ccccn3)cc2)ccc1O`, “inactive”.
The same measure, in the same setting: as for `CC(C)=CCC/C(C)=C/CO`, the entry is “inactive”.
Same read-out and setting: as for `COc1ccc(/C=C/S(=O)(=O)NC(=O)c2ccc(C)cc2Cl)cc1`, the entry is “inactive”.

The record behind these values is PubChem BioAssay (EPA / NIEHS).
